# Screens as filed in PubChem.
# FECH block: inhibitors of human ferrochelatase, primary screen, biochemical, purified FECH, Ni-mesoporphyrin absorbance; actives 3.3% (n = 20,000); calls only at 10 µM (by protocol); Ni-mesoporphyrin absorbance 550 nm;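 active = enzyme reaction rate more than 3 SD below the solvent-only control wells on the same plate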;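 also: lower slope than DMSO wells means FECH inhibition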
# Target sequence (P22830 whole entry, looked up): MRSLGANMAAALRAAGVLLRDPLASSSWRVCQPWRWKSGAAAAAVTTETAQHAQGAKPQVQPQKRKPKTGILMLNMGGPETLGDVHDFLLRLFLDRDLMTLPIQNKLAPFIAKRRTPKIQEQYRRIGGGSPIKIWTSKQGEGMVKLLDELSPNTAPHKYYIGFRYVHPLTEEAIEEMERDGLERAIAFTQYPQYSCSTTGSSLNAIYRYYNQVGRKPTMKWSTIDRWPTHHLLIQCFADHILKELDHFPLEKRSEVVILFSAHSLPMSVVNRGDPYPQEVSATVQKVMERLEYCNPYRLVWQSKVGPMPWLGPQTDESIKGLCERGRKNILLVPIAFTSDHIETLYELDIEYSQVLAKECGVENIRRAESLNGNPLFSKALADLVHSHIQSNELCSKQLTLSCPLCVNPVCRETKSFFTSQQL
# The depositor's hits bear a star; i = inactive; + = active, no number. Many of the other results were omitted from the sample, so hits are more common in it than they were.
SMILES,FECH block
Cc1ccc(S(=O)(=O)NCc2nc3cccnc3n2C2CCCC2)cc1,+
Cc1ccc(NS(=O)(=O)c2cc(N3C(=O)CCS3(=O)=O)ccc2C)cc1C,i
Cc1ccc(Nc2nc(N3CCOCC3)nc3c2cnn3-c2ccccc2)cc1C,i
CCOc1ccc(NC(=O)NCCn2c(-c3ccncc3)nc3cccnc32)cc1,i
COC(=O)c1cc(NC(=O)c2nc3ccccc3n(C)c2=O)cc(C(=O)OC)c1,i
COc1ccc(Nc2cc(C)nc(Nc3ccc(NC(=O)c4ccccc4OC)cc3)n2)cc1,+
CCCc1cc(Sc2ccc(NC(=O)Nc3ccc(OC)c(OC)c3)cc2)n2ncnc2n1,i
CCc1cc(Sc2ccccc2NC(=O)COc2ccc(Cl)cc2)n2nc(C)nc2n1,i
O=S(=O)(NCc1nc2cccnc2n1C1CC1)c1ccc(Cl)cc1,i
CCc1c(C)nc2ncnn2c1Sc1ccc(NC(=O)c2cccc(C)c2)cc1,i
O=S(=O)(c1ccc(Br)cc1)N1CCN(c2cc(-c3cccc(F)c3)ncn2)CC1,i
CN(CCNC(=O)C1CCN(c2ncnc3c2nc2n3CCCCC2)CC1)Cc1ccccc1,+
CN1CC(=O)N(CC(=O)Nc2ccc(F)c(F)c2)c2ccccc2C1=O,i
CCCC(=O)Nc1cccc(OCc2cc(=O)n3cc(Cl)ccc3n2)c1,i
c1cncc(-c2nc(CCNCc3nc(-c4ccco4)no3)cs2)c1,+
Cc1ccccc1-n1cccc1CN1CCOCC(CN(C)C)C1 (stereo not given),i
CCOc1ccc(-c2nc(CSc3nc(-c4ccc(OC)cc4)cc(=O)[nH]3)c(C)o2)cc1OC,i
Cc1ccc(C(=O)N2CCc3c(c(C(=O)NCc4ccccc4)nn3C)C2)cc1,+
Cc1ccc(C)c(NS(=O)(=O)c2cc(C(=O)N3CCCC3)cs2)c1,+
CCCC(=O)Nc1ccc(CC(=O)NCc2n[nH]c3c2CCC3)cc1,i
COc1ccc(C(=O)Nc2ccc(Nc3nc(C)cc(Nc4ccccc4)n3)cc2)cc1,i
Cc1cccc(-c2c(-c3ccccc3)ncn2CCN2CCOC2=O)c1C,i
Cc1nccn1CCC1CCCCN1C(=O)Nc1ccc2c(c1)OCO2 (stereo not given),i
COCc1nc2cccnc2n1C1CCN(S(=O)(=O)c2ccc(NC(C)=O)cc2)CC1,+
CN(CCNC(=O)C1CCCN1c1nnc(N2CCCC2=O)s1)C1CCCCC1 (stereo not given),i
SMILES,FECH block
Cc1cccc(SC2CCN(Cc3c(CO)cnc(C)c3O)CC2)c1,i
CCc1ccc(Cn2c(CNS(=O)(=O)c3ccc([N+](=O)[O-])cc3)nc3cccnc32)cc1,+
O=S(=O)(c1ccc(Br)cc1)N1CCN(c2cc(-c3ccc(F)cc3)ncn2)CC1,i
CCOC(=O)c1c(NC(=O)c2ccco2)sc2c1CCN(C(C)C)C2,i
Cn1c(=O)c(C(=O)Nc2ccc(Cl)cc2)nc2ccccc21,i
CCCNC(=O)c1ccccc1NC(=O)CN1c2ccc(C(C)C)cc2-c2ccccc2S1(=O)=O,i
CCNC(=O)CN1c2ccc(Br)cc2-c2ccccc2S1(=O)=O,+
O=C(NCc1cccnc1)C1CCCN(C2CCN(c3cnccn3)CC2)C1 (stereo not given),i
Cc1ccc(NCc2nc3nc(C)c(Cc4ccc(Cl)cc4)c(=O)n3[nH]2)cc1,i
Cc1ccc(NC(=O)NCCn2c(-c3ccncc3)nc3cccnc32)cc1Cl,+
CCCc1cc(=O)n2[nH]c(CNc3ccccc3OCC)nc2n1,i
Cc1cc(CNC(=O)c2cn(Cc3cccc4ccccc34)nn2)n[nH]1,i
Cc1c(Cl)cccc1Nc1c(-c2ccc3c(c2)CCCC3)c(=O)c1=O,i
CN(C1CCS(=O)(=O)C1)S(=O)(=O)c1ccc(N2C(=O)CCS2(=O)=O)cc1 (stereo not given),i
O=C1OCCCN1CCn1cnc(-c2ccccc2)c1-c1cccnc1,i
CCC(=O)Nc1nc2n(n1)C(c1c(F)cccc1Cl)C=C(c1ccccc1)N2 (stereo not given),+
CCOc1ccc(CNC(=O)COc2nc(CC)nc3onc(-c4ccc(F)cc4)c23)cc1,i
CCc1c(C)nc2ncnn2c1Sc1ccc(NS(=O)(=O)c2cc(Cl)ccc2OC)cc1,+
COc1ccc(OC)c(S(=O)(=O)Nc2ccc(Sc3cc(C)nc4nc(C)nn34)cc2)c1,i
COc1ccccc1N1CCN(C(=O)CCc2nc(-c3cc4ccc(C)cc4[nH]c3=O)no2)CC1,+
Cc1ccccc1-c1nc2nc(CNc3ccccc3F)cc(=O)n2[nH]1,+
COc1ccc(-n2c(Cc3ccccc3F)n[nH]c2=O)c(OC)c1,i
CCn1cc(CN(C(=O)c2nccc3ccccc23)C(C)C)cn1,i
Cc1cc(N2CCCCC2)nc(N2CCN(S(=O)(=O)c3ccccc3)CC2)n1,i
CC(=O)Nc1cccc(-c2ccc3[nH]ncc3c2)c1,i
SMILES,FECH block
COc1ccc(N2C(=O)CCS2(=O)=O)cc1S(=O)(=O)Nc1ccc(C(C)(C)C)cc1,i
Cc1ccc(C(=O)O)c(N2CCCN(CC3CC3)C(C(C)C)C2)n1 (stereo not given),i
Cc1cccc(NCc2cc(=O)n3[nH]c(NCc4ccccc4)nc3n2)c1,i
O=C(NC1CCCCC1)c1nc[nH]c1C(=O)N1CCC(O)(c2ccc(Cl)cc2)CC1,i
CCc1ncc2c(n1)CN(C(=O)c1ccc(N3CCCC3=O)cc1)C2,i
CC(C)(C)c1ccc(C(=O)NCCn2c(C(F)(F)F)nc3cccnc32)cc1,i
CCC1=C(c2ccc(OC)cc2)S(=O)(=O)N(CC(=O)Nc2ccc(C)c(Cl)c2)C1=O,i
O=C(CN1CCN(Cc2ccc(F)cc2Cl)S1(=O)=O)Nc1ccc(Br)cc1,i
CCc1c(C)nc2ncnn2c1Sc1ccc(NC(=O)Nc2cccc(C)c2)cc1,i
Cc1[nH]cnc1CN(C)C1CCCc2ccccc21 (stereo not given),i
CCCc1cc(Sc2ccc(NS(=O)(=O)c3cc(Cl)ccc3OC)cc2)n2ncnc2n1,i
COC(=O)c1c(NC(=O)c2cccc(C(F)(F)F)c2)sc2c1CCN(C)C2,i
O=C(O)c1cccc(CC2CCN(S(=O)(=O)N3CCOCC3)C2)c1 (stereo not given),i
CS(=O)(=O)N1CCC(n2c(-c3ccccc3)nc3cccnc32)CC1,i
Cc1ccc(N(Cc2nc3nc(C)cc(C)n3n2)C(=O)c2cccs2)cc1,i
O=S(=O)(NCc1nc2cccnc2n1C1CCCC1)c1ccc(F)cc1,i
COc1ccccc1CNc1nc2nc(CN3CCCCC3)cc(=O)n2[nH]1,i
